The full list was thinned out, with hits kept by preference.
NOMO-1 viab – STK33 inhibitor candidate reducing NOMO-1 cell viability. NOMO-1 AML viability, CellTiter-Glo luminescence, 72 h. AID 2330. 7.5% of 37,000 active. inhibition, % (concentration not given with the values); in the data active = inhibition above about 80%
STK33 kin inh – inhibitors of human STK33 kinase; ADP-Glo luminescence, MBP substrate; inhibition, % at 12.5 µM; 0.44% of 27,000 active; AID 2322; in the data active = inhibition above about 20%
Target sequence (Q9BYT3 whole entry, looked up): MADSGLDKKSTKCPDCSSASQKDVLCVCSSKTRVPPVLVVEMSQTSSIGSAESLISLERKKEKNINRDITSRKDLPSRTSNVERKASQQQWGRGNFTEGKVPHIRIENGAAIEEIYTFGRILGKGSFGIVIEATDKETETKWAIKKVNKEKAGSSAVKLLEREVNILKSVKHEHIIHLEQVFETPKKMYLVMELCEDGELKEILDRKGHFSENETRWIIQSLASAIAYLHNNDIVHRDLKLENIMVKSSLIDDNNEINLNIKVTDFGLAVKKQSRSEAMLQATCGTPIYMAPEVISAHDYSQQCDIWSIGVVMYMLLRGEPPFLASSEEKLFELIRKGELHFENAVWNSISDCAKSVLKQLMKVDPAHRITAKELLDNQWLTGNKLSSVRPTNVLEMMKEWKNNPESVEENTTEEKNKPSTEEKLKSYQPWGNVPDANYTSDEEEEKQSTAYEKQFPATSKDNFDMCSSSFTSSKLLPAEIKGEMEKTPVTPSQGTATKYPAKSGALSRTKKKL
PD-1 reverse act – activators reversing PD-1 mediated T-cell inhibition; primary human CD4 T cells, PD-L1 beads, CellTiter-Glo 96 h; activation, % (test concentration not listed); 29,000 tested, under 10 active; AID 2316; call rule not given here
Hits are given with their value; . = inactive; ? = inconclusive; / = no result shown; ! = not confirmed by another sample.

SMILES	NOMO-1 viab	STK33 kin inh	PD-1 reverse act
COc1ccc(NC(=O)Nc2ccc3c(c2)CC(=O)N([C@H](C)CO)C[C@H](C)[C@H](CN(C)Cc2ccc(Cl)c(Cl)c2)O3)cc1	.	.	.
CCc1ccc(-c2cn3c4ccccc4nc3n2CCN2CCOCC2)cc1	.	.	.
C[C@H]1CN([C@@H](C)CO)C(=O)c2cccc(NS(=O)(=O)c3ccc(F)cc3)c2O[C@H]1CN(C)Cc1ccc(C(=O)Nc2ccccc2N)cc1	114	/	.
CCn1c(SCC(=O)Nc2cccc(SC)c2)nnc1-c1ccc(Br)cc1	.	.	.
C[C@H](CO)N1C[C@H](C)[C@@H](CN(C)Cc2ccc(-c3ccccc3)cc2)Oc2ccc(NC(=O)Nc3ccc4c(c3)OCO4)cc2C1=O	120	/	.
COC(=O)COc1ccc(NC(=O)c2ccc(OC)c([N+](=O)[O-])c2)cc1	121	.	.
COc1ccc(NC(=O)Nc2ccc3c(c2)C(=O)N([C@@H](C)CO)C[C@H](C)[C@H](CN(C)Cc2ccc(C(F)(F)F)cc2)O3)cc1	.	.	.
COc1ccc(CCNC(=S)NCCc2ccccc2)cc1OC	.	/	.
Cc1ccc2c(CC(=O)NCc3ccco3)coc2c1C	115	.	.
C[C@H](CO)N1C[C@H](C)[C@H](CN(C)Cc2ccc(C(=O)O)cc2)Oc2c(NC(=O)c3cnccn3)cccc2C1=O	.	/	.
O=C1O[C@@H](c2ccccc2)[C@@H](c2ccccc2)N2[C@@H](c3ccc(OCCO)cc3)[C@]3(C(=O)Nc4ccc(C#CCCO)cc43)[C@@H](C(=O)N3CCCCCCC3)[C@H]12	/	.	/
CC(C)CNC(=O)[C@@]1(C)c2ccccc2C(=O)N(Cc2cc(F)cc(C(F)(F)F)c2)[C@H]1c1ccc(CO)cc1	/	.	/
O=C1C(=O)N(CCN2CCOCC2)C(c2ccncc2)C1C(=O)c1cc2ccccc2o1 (stereo unspecified)	.	.	.
O=[N+]([O-])c1ccc(NC(=S)NCCCn2ccnc2)cc1	.	.	/
C[C@H]1CN([C@@H](C)CO)C(=O)Cc2cc(NC(=O)CCC(F)(F)F)ccc2O[C@H]1CN(C)Cc1ccc(C(=O)Nc2ccccc2N)cc1	139.2	/	.
Cc1c(O)c(-c2ccccc2)c(=O)n(-c2ccccn2)c1-c1ccccc1	.	/	.
Cc1ccc([N+](=O)[O-])cc1NC(=O)CSc1nnc(-c2ccncc2)n1-c1ccccc1	.	.	/
Cc1cc(Cl)ccc1NC(=O)CSc1nnc(-c2cccs2)n1-c1ccccc1	.	.	/
C[C@H]1CN([C@@H](C)CO)C(=O)c2cccc(NC(=O)c3cnccn3)c2O[C@@H]1CN(C)Cc1ccc(C(=O)Nc2ccccc2N)cc1	108	/	.
Cc1nn(CC(=O)Nc2cc(Cl)cc(Cl)c2)c(C)c1[N+](=O)[O-]	?	.	.
N#Cc1cccc(CSc2nnc(SCc3cccc(C#N)c3)s2)c1	.	/	.
C[C@H]1CN([C@@H](C)CO)C(=O)Cc2cc(NC(=O)Nc3ccccc3)ccc2O[C@H]1CN(C)Cc1ccc(Cl)c(Cl)c1	104.1	.	.
CN1C(=O)c2ccc(NC(=O)CCn3cnc4ccccc4c3=O)cc2C1=O	.	.	.
CCc1cc(C(=O)OC)c(NC(=O)c2cc(-c3cccnc3)nc3ccc(Br)cc23)s1	89	.	.
COc1ccc(C(=O)COc2cccc(NC(=O)c3ccccc3C)c2)cc1	.	.	.
SMILES	NOMO-1 viab	STK33 kin inh	PD-1 reverse act
N#CCC(=O)NCc1cccs1	.	/	.
O=C(/C=C/S(=O)(=O)c1ccc(Cl)cc1)c1ccc(F)cc1	120.4	.	.
C[C@@H]1CCCCO[C@@H](CN(C)Cc2ccc(C(F)(F)F)cc2)[C@@H](C)CN([C@H](C)CO)C(=O)c2cc(NC(=O)Cc3ccccc3)ccc2O1	106	.	.
CC(C)(C)c1cc(/C=C(\C#N)C(N)=S)cc(C(C)(C)C)c1O	118	.	/
COc1cc(-c2oc3cc(O)cc(O)c3c(=O)c2O[C@@H]2O[C@H](CO)[C@@H](O)[C@H](O)[C@H]2O)ccc1O[C@@H]1O[C@H](CO)[C@@H](O)[C@H](O)[C@H]1O	.	.	.
C[C@H](CO)N1C[C@H](C)[C@@H](CN(C)Cc2ccccc2)Oc2c(NC(=O)Nc3ccccc3)cccc2C1=O	103	/	.
C[C@@H]1CN([C@@H](C)CO)C(=O)c2cccc(NC(=O)Nc3ccccc3)c2O[C@H]1CN(C)Cc1ccc(-c2ccccc2)cc1	93	/	.
O=C(CSc1nnnn1-c1ccccc1)Nc1cccc(I)c1	.	.	.
O=C1O[C@@H](c2ccccc2)[C@@H](c2ccccc2)N2[C@@H](c3ccccc3OCCO)[C@]3(C(=O)Nc4ccc(C#CCCO)cc43)[C@@H](C(=O)N3CCCCCCC3)[C@H]12	/	22	/
C[C@H](CO)N1C[C@H](C)[C@H](CN(C)Cc2ccccc2)Oc2ccc(NS(=O)(=O)c3ccc(F)cc3)cc2CC1=O	.	.	.
O=C1/C(=C/c2ccc(O)cc2)SC(=S)N1CCc1ccccc1	102.2	/	.
C[C@H]1CN([C@@H](C)CO)C(=O)Cc2cc(NC(=O)Nc3cccc4ccccc34)ccc2O[C@H]1CN(C)Cc1ccc(C(F)(F)F)cc1	106	.	.
COc1ccc(NC(=O)Nc2ccc3c(c2)C(=O)N([C@@H](C)CO)C[C@H](C)[C@H](CN(C)Cc2ccc(Cl)c(Cl)c2)O3)cc1	104.2	.	.
COc1ccc(OC)c(S(=O)(=O)N2CCC(C(=O)Nc3c(C)cc(C)cc3C)CC2)c1	.	.	.
Cc1ccc(S(=O)(=O)N(C)C[C@@H]2Oc3ccc(NC(=O)Nc4ccc(C(F)(F)F)cc4)cc3CC(=O)N([C@H](C)CO)C[C@@H]2C)cc1	126	.	.
O=C1c2ccccc2-[n+]2ccc3c([nH]c4ccccc43)c21	98.8	.	.
COc1ccc(-c2nc3cc(NC(=O)COc4ccc([N+](=O)[O-])cc4)ccc3o2)cc1Cl	.	.	.
C[C@@H]1CCCCO[C@H](CN(C)Cc2ccc(C(=O)O)cc2)[C@@H](C)CN([C@H](C)CO)C(=O)c2cc(NC(=O)C3CCCCC3)ccc2O1	.	.	.
N#CCSc1nc2cc(C(=O)NCc3ccccc3)ccc2c(=O)n1CCc1ccccc1	?	.	.
COc1ccc(NC(=O)CSc2nc3c(cc2C#N)C(=O)CCC3)cc1	.	.	.
CSc1ccc2c(c1)C(N1CCN(C)CC1)Cc1ccccc1S2 (stereo unspecified)	143!	.	.
COc1ccc(/C=C2\C(=O)c3ccccc3OC2c2ccccc2)cc1 (stereo unspecified)	120	/	.
Cc1cccc(-c2nnc(SCC(=O)Nc3cccc(C)c3C)n2C)c1	.	.	/
